Results on 40 molecules are retold here after the supplement of paper PMC6522484.

Where “and” joins values, the source holds several entries; their conditions need not be identical. Equal values may be shown once. ± gives the standard deviation of the averaged measurements.

The test system of this assay is SW480. The assay is described as follows: cell viability (CellTiter-Glo) relative to plate median (fraction of plate median); higher = more viable cells. To be noted: 5 µM; treatment time 24 h; reporter: 7TFP. In short, it runs like this: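 Normalisation used webcellHTS2 in additive mode without log transformation, scaling each well's luminescence to the plate median. The luminescence was firefly luciferase or CellTiterGlo, read on a Tecan F500 from parallel plates of colorectal cancer cells stably transduced with lentiviral TCF/Wnt firefly luciferase reporters. Those cells had been given library compounds at a final 5 µM for 24 h, and two independent replicates were averaged.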
`O=C(c1ccc(OCCN2CCCCC2)cc1)c1c(-c2ccc(O)cc2)sc2cc(O)ccc12` yielded a cell viability of 0.938 ± 0.066.
Next, `OCC(O)C(O)C(O)CO` (stereo not given): 0.905 and 0.944.
The molecule `COc1cc2c(cc1OC)[C@@H]1Cc3ccc(OC)c(OC)c3CN1CC2` registered a cell viability of 0.9275 ± 0.0035.
As for `NCCCCNCCCN`, the figure is 0.958 ± 0.05; as for `COc1cc(C)c2c(c1C=O)Oc1c(c(C)c(O)c3c1C(O)OC3=O)OC2=O` (stereo not given), 1.06 ± 0.014; as for `COc1ccc(-c2cc(=O)c3c(O)cc(O)cc3o2)cc1`, 1.05 ± 0.064.
As for `C[C@]12C=CC(=O)C=C1CC[C@H]1[C@@H]3C[C@@H](O)[C@](O)(C(=O)CO)[C@@]3(C)C[C@H](O)[C@@]12F`, the figure is 0.982 ± 0.012; as for `COC(=O)Nc1nc2cc([S+]([O-])c3ccccc3)ccc2[nH]1` (stereo not given), 1.01 ± 0.08; as for `C=C1CCC2C(CC2(C)C)C(=C)CC/C1=N/O` (stereo not given), 1 ± 0.023.
On to `CC(=O)O[C@H]1CC[C@]2(C)[C@H]3CC=C4[C@@H]5CC(C)(C)CC[C@]5(C)CC[C@@]4(C)[C@]3(C)CC[C@H]2C1(C)C` [beta-AMYRIN ACETATE], for which the cell viability is 1.03 ± 0.021.
Molecule `CN(C(=O)C(Cl)Cl)c1ccc(OC(=O)c2ccco2)cc1` returned a cell viability of 1.03 ± 0.021.
Next, `CC1CC2C3CCC4=CC(=O)C=CC4(C)C3(F)C(O)CC2(C)C1C(=O)CO` (stereo not given): 0.939 ± 0.026.
As for `CC(=O)O[C@H]1CC[C@]2(C)C3=CC(=O)[C@@]4(C)C(C[C@@H]5OC6(OCC(C)CC6Br)[C@@H](C)[C@@H]54)C3CC[C@H]2C1` (stereo partly drawn) [3beta-ACETOXY-23-BROMO-ISOALLOSPIROST-9 (11)-ENE-12-ONE], the figure is 1.03 ± 0.05; as for `CO[C@@H]1[C@H](O)[C@@H](C)O[C@@H](OC[C@H]2[C@@H]3O[C@H]3/C=C/C(=O)[C@@](C)(O)C[C@H](C)[C@H](O[C@@H]3O[C@H](C)C[C@H](OC)[C@H]3O)[C@@H](C)/C=C/C(=O)O[C@@H]2C)[C@@H]1OC` [Chalcomycin], 1.01 ± 0.048.
Turning to `CC(C)COCC(CN(Cc1ccccc1)c1ccccc1)N1CCCC1` (stereo not given), the cell viability was 1.02 ± 0.06.
As for `COc1cccc2c(C)cc(=O)[nH]c12`, the figure is 1.02 ± 0.09; as for `CC1(C)CCC[C@]2(C)[C@@H]3[C@H]1[C@@H](O)[C@@]2(C)C[C@H]3O`, 1.12 ± 0.014; as for `O=c1ccc2ccccc2o1`, 0.976 ± 0.014.
As for `CCC[C@H](N[C@@H](C)C(=O)N1[C@H](C(=O)O)C[C@@H]2CCCC[C@@H]21)C(=O)OCC`, the figure is 0.961 ± 0.037.
In turn, `O=c1cc(-c2ccccc2)oc2cc(O)cc(O)c12` yielded a cell viability of 1.02 ± 0.045.
Next, `NC[C@H]1CC[C@H](C(=O)O)CC1`: 1.02 ± 0.014; `CCC1(c2ccccc2)C(=O)NCNC1=O`: 1 ± 0.025; `Oc1c(Br)cc(Br)c2cccnc12`: 0.965 ± 0.064.
As for `Cc1cnc(NC(=O)C2=C(O)c3ccccc3S(=O)(=O)N2C)s1`, the figure is 0.995 ± 0.079.
With `COC1=CC(=O)c2c(O)c3c(c(O)c2C1=O)OC1(Oc2c(cc4cc(C)oc(=O)c4c2O)C2OC21)C3O` (stereo not given) [Griseorhodin A], the cell viability came out at 1.05 ± 0.021.
Next, `N/C(=N\C(=O)c1nc(Cl)c(N)nc1N)NCc1ccccc1`: 0.998 ± 0.031; `NCc1ccc(S(N)(=O)=O)cc1`: 0.991 ± 0.042.
Next, `O=c1cc(-c2ccccc2)oc2cc(O)c(O)cc12`: 1.03 ± 0.042; `CC(=O)Oc1cccc(O)c1`: 1.07 ± 0.021; `CC(C)=CC1C(C(=O)O)C1(C)C` (stereo not given): 0.977 ± 0.047.
Next, `OCCOCCN1CCN(C2=Nc3ccccc3Sc3ccccc32)CC1`: 0.991 ± 0.013; `Nc1nc(/C(=C/CC(=O)O)C(=O)N[C@@H]2C(=O)N3C(C(=O)O)=CCS[C@H]23)cs1`: 0.985 ± 0.0042; `CN1CCCC(n2nc(Cc3ccc(Cl)cc3)c3ccccc3c2=O)CC1` (stereo not given): 1.045 ± 0.0071.
As for `O=c1c(O)cccc2cc(O)c(O)c(O)c12`, the cell viability was found to be 1.01 ± 0.037.
`Oc1ccc([C@H]2Oc3cc(O)cc(O)c3C[C@H]2O)cc1` came in with a cell viability of 0.974 ± 0.021.
Next, `CCOC(=O)c1ccc(O)cc1`: 1.004 ± 0.0078; `C[C@@H]1C(=O)O[C@H]2C[C@@]34[C@H]5C[C@@H](C(C)(C)C)[C@]36[C@@H](OC(=O)[C@@H]6O)O[C@@]4(C(=O)O5)[C@]21O`: 0.99 ± 0.015.
Next, `COc1ccc(-c2coc3cc(OC)cc(OC)c3c2=O)cc1`: 1.035 ± 0.0071; `C[C@H]1C[C@@H]2[C@H]([C@@H](O)C[C@@]3(C)[C@H]2CC[C@]3(O)C(=O)CO)[C@@]2(C)C=CC(=O)C=C12`: 1.04 ± 0.014; `COC(=O)Nc1nc2cc(C(=O)c3ccccc3)ccc2[nH]1`: 1 ± 0.028.
